Screens: PubChem BioAssay, National Center for Advancing Translational Sciences (NCATS)
LmPK inh – blocks Leishmania mexicana pyruvate kinase activity; Q27686; purified LmPK, Kinase-Glo ATP luminescence, 1 h; Potency, µM (highest dose often 57.5 µM), without a hit: at the top dose activity change, negative = inhibition, actives largely listed as inhibitors; actives 0.37% (n = 290,000); AID 1721; further: potency means the concentration at half of the fitted maximal effect; on the % scale 0 is the no-effect control and ±100 the full control effect
Target sequence (Q27686 whole entry, looked up): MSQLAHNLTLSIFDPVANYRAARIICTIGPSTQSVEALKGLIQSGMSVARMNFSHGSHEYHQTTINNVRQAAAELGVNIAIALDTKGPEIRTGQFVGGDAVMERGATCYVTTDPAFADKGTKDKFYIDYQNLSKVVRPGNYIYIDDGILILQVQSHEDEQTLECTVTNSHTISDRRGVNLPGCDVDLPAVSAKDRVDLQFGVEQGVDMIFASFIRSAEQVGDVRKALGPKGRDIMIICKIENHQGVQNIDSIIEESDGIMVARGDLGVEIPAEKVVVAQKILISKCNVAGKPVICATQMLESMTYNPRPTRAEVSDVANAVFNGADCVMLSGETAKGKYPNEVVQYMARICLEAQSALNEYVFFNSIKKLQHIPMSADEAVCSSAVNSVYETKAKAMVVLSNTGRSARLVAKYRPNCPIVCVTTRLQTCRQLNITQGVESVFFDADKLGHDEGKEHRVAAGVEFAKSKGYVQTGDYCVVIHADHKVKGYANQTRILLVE
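Kinase-Glo luminescence read after 1 h RT reaction of 0.1 nM LmPK with 0.5 mM PEP and 0.1 mM ADP. Activity scaled between uninhibited and enzyme-free controls.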
NS1 inh – influenza NS1 inhibition. Potency, µM (highest dose often 46.1 µM), without a hit: at the top dose activity, positive = more growth. actives 0.4% (n = 270,000); calls by dose curve; further: potency means the concentration at half of the fitted maximal effect; actives are rising curves; nearly all actives have a fitted effect of over 50% in size
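S. cerevisiae expressing influenza A NS1, grown in glucose, washed, then diluted 1:100 into pH 6.0 -URA galactose medium with 23 nl compound. Growth recovery read as OD600; NS1-free strain serves as control.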
Tb PYK inh – T. brucei pyruvate kinase inhibition; Q57TT1; Potency, µM (titrated, usually from 76.8 µM), without a hit: top-dose activity, negative = inhibition, most hits filed as inhibitors; actives 0.12% (n = 410,000); AID 624173; TbPYK enzyme, Kinase-Glo Plus ATP luminescence, 45 min; further: potency means the concentration at half of the fitted maximal effect; on the % scale 0 is the no-effect control and ±100 the full control effect; nearly all actives have a fitted effect of over 50% in size
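Screened from lowest to highest concentration, compounds were pinned into TbPYK/substrate mixtures, and ADP (130 uM final) was added. Plates sat at room temperature for 45 min prior to Kinase-Glo Plus detection by luminescence.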
RE007 growth inh – less growth of the S. pombe RE007 Vpr strain. AID 651644. S. pombe RE007 Vpr strain, BacTiter-Glo ATP luminescence, 24 h. Potency, µM (titrated, usually from 92.2 µM), inactives show top-dose activity change, negative = less growth, usual class: inhibitors. actives 0.21% (n = 360,000); active means well fitted falling curve with a large enough effect; inconclusive means small, poorly fitted or top-dose-only effect; inactive means no such curve, though single readings can be large or run the other way; further: potency means the concentration at half of the fitted maximal effect; on the % scale 0 is the no-effect control and ±100 the full control effect; nearly all actives have a fitted effect of over 50% in size
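Fission yeast RE007 carrying one integrated HIV-1 vpr copy, seeded at OD 0.01 in PMG+AL medium with 23 nL pinned compound. Grown 24 h at 30 degrees; viability read by BacTiter-Glo luminescence after 5 min.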
Flu NS1 inh – influenza NS1 function inhibition validation; shares compounds with NS1 inh; influenza NS1 function cell assay, 15-point titration; activity change, negative = inhibition, % at 32.9 µM; 1,400 tested, under 10 active; AID 492980; calls by dose curve; further: 0% is about no effect
Flu PR8 replic – influenza virus titer reduction, NS1 project | shares compounds with NS1 inh | MDCK infected influenza A/PR/8/34, virus titer TCID50; stronger effect = lower value | virus titer (log TCID50), log10 TCID50 at 5 µM | actives 30% (n = 95) | AID 504647; call rule not given here
Starred values were filed as active, the others as inactive; ? = inconclusive; . = not tested or not shown; [ ] = remark or other dose. Compounds with a hit are over-represented: about 0.77% of the library has one in this group of screens. Unless noted, the call rests on the fitted dose curve; in most records, active means well fitted curve in the direction sought with a large enough effect; inconclusive means small, poorly fitted or top-dose-only effect, or another doubt; inactive means no such curve, though single readings can be large; an effect the other way counts as inactive or inconclusive.

SMILES	LmPK inh	NS1 inh	Tb PYK inh	RE007 growth inh	Flu NS1 inh	others
O=S(=O)(Nc1cccc(-c2ccc(N3CCCCCC3)nn2)c1)c1cccc(F)c1	2%	?	-9%	2%	-3
COc1ccccc1N1C(=O)C2CC(C)=C(C)CC2C1=O (stereo unspecified)	-2%	-4%	1%	-9%	.
Cc1ccc(-c2noc(C3CCCN(C(=O)c4ccccc4Br)C3)n2)o1 (stereo unspecified)	2%	?	-20%	3%	-10
COc1ccc(-c2ccc(-c3cc(=O)oc4c(C(C)C)ccc(C)c34)cc2)cc1	.	.	0%	-5%	.
CCCCN(CC)CCNC(=O)C1CCN(c2nnc(C)c3c(C)n(-c4ccc(C)cc4)nc23)CC1	.	.	-5%	.	.
COc1ccc(-n2c(=S)[nH]c3cc(C(=O)NCc4ccccc4OC)ccc3c2=O)c(OC)c1	-2%	11%	1%	1%	.
C[C@H]1CC[C@@]2(NC1)O[C@@H]1C[C@@H]3[C@@H]4CC=C5C[C@@H](O)CC[C@]5(C)[C@@H]4CC[C@]3(C)[C@H]1[C@@H]2C	.	-52%	.	.	.
O=C(OCn1nnc2ccccc2c1=O)c1cc2ccccc2o1	2%	9%	-4%	-1%	.
COc1ccc(NC(=O)Cc2ccccc2)cn1	-1%	.	-2%	28%	.
Cc1nc(SCC(=O)NCc2ccco2)c2c3c(sc2n1)CCCC3	-1%	4.5µM*	-14%	1%	?
CCCC(C)NC(=O)c1ccc2[nH]c3c(c2c1)CC(C)CC3 (stereo unspecified)	0%	11µM*	1%	-7%	1
Cc1c(C(=O)Nc2cccc(Cl)c2)oc2ccc(S(=O)(=O)N3CCC4(CC3)OCCO4)cc12	1%	11µM*	1%	10%	-19
CC#CCC(C)[C@H](O)/C=C/C1[C@H](O)C[C@@H]2C/C(=C\CCCC(=O)O)C[C@H]12 (stereo partly specified)	.	.	1%	.	.
Cc1cc(OCC(=O)Nc2ccc(C(=O)OC3CCCCC3)cc2)ccc1Cl	.	.	1%	.	.
Cc1ccc(C)c(S(=O)(=O)Nc2ccc(S(=O)(=O)Nc3ncccn3)cc2)c1	.	.	9%	-9%	.
O=C(Cn1c(SCCOc2ccccc2Cl)nc2ccccc21)N1CCOCC1	.	.	-9%	.	.
CC(C)(C)c1ccc(/C=N/Nc2ccc(C(=O)O)cc2)cc1	-3%	12%	-2%	?	.
Cc1cc(=O)[nH]c(NN=Cc2c(Cl)cccc2Cl)n1	.	.	4%	-2%	.
O=C(N/N=C\c1ccc(Cl)s1)c1ccc(Cn2cccn2)o1	-2%	-4%	-21%	-9%	.
Cc1ccc(CCN2CC(C(=O)NCc3ccco3)CC2=O)cc1 (stereo unspecified)	3%	?	0%	2%	-3
N#C/C(=C(/O)CSc1nnc(Cc2cccs2)n1C1CCCCC1)c1nc2ccccc2[nH]1	-3%	18µM*	?	-5%	-15
C[C@H](N)C(=O)c1ccccc1	.	.	-7%	.	.
CCc1ccc(N=C2NC(=O)/C(=C/c3ccc(OCC(=O)O)cc3)S2)cc1	-6%	10%	-11%	2%	.
CC1CN(C)C(c2ccccc2)C(C)C12NC(=O)NC2=O (stereo unspecified)	2%	?	2%	-4%	0
CCOc1ccc(-c2csc(NC(=O)c3ccc(S(=O)(=O)N4CCc5ccccc5C4)cc3)n2)cc1	1%	1%	3%	-6%	.
SMILES	LmPK inh	NS1 inh	Tb PYK inh	RE007 growth inh	Flu NS1 inh	others
Cc1nnc(NC(=O)c2c(-c3ccccc3)noc2C)s1	-10%	-8%	-5%	11%	.
O=C(OCn1nnc2ccccc2c1=O)c1ccc2ccccc2n1	1%	16µM*	8%	18%	-17
Oc1c(Br)cc(Br)cc1CN(Cc1cc(Br)cc(Br)c1O)C1CCCCC1	.	5%	.	.	.
O=C(COc1ccc(F)cc1)Nc1ccc(OCc2cc(=O)n3ccsc3n2)cc1	.	.	-13%	.	.
CC(C)CC(=O)/C=C/n1c(=S)oc2ccccc21	-9%	-14%	-5%	-27%	.
N=c1c(C(=O)NCc2ccco2)cc2c(=O)n3ccccc3nc2n1Cc1ccccc1	3%	-5%	-8%	-19%	.
O=C(Nc1ccccc1Cl)Oc1ccc2ccccc2c1	4%	?	.	.	1
Cc1cc(C)cc(NS(=O)(=O)c2ccc(NC(=S)NC(=O)c3cccs3)cc2)c1	0%	13µM*	-14%	-12%	-33
COc1ccc(-c2ccc([C@H]3[C@H]4C=CC[C@@H](C)[C@@H]4C(=O)N3Cc3ccccc3)c(F)c2)cc1C	3%	?	-3%	-8%	-6
CCn1c(-c2ccc(C)cc2)n[nH]c1=S	?	4%	?	9%	.
Cc1cc2nnc(SCC(=O)Nc3cc(S(=O)(=O)N4CCOCC4)ccc3Cl)n2c2ccccc12	-4%	10µM*	?	-1%	19
Cc1ccc2c(CNCCc3ccco3)c(C(=O)O)n(Cc3ccc(F)cc3)c2c1	.	.	-4%	.	.
O=c1cc(-c2ccc(O)c(-c3c(O)cc(O)c4c(=O)cc(-c5ccc(O)cc5)oc34)c2)oc2cc(O)cc(O)c12	0%	10µM*	2%	89%	26
Nc1ccc(N(S(=O)(=O)c2ccccc2)S(=O)(=O)c2ccccc2)c(Cl)c1	.	-10%	.	.	.
CCc1cc(=O)oc2cc(C)cc(OCC(=O)N[C@@H](CSCc3ccccc3)C(=O)O)c12	-12%	10µM*	-13%	11%	25	Flu PR8 replic=7.3*
Cc1ccc(N2CCN(C(C(=O)Nc3c(C)cccc3C)c3cc4ccccc4o3)CC2)cc1 (stereo unspecified)	.	.	.	6%	.
CCOC(=O)c1ccc2[nH]c(CSc3nnc(-c4cccc(F)c4)n3C)cc(=O)c2c1	.	.	2%	.	.
Cc1ccccc1N=Nc1c(O)[nH]c2ccccc12	.	.	-23%	-2%	.
O=c1cc(O)c2sc(Nc3ccc(F)cc3)nc2[nH]1	-3%	13µM*	-12%	23%	1
C[C@]12CC[C@@H]3c4ccc(OC(=O)N(CCCl)CCCl)cc4CC[C@@H]3[C@H]1CC[C@@H]2OP(=O)(O)O	.	.	3%	.	.
